Bioassay records deposited in PubChem BioAssay by National Center for Advancing Translational Sciences (NCATS).
Nrf2 ARE act: qHTS of Nrf2 Activators; AREc32 ARE-luciferase reporter (MCF7-derived line), luminescence, 24 h; 410,000 compounds, 0.31% hits; AID 624171, 2012; Potency, µM (highest dose often 46.1 µM), actives largely listed as activators; also: nearly all actives have a fitted effect of over 65% in size
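For detection, Steady-Glo was added and plates sat 30 min at RT; before that, AREc32_Fluc cells grown overnight in OPTI-MEM/5% FBS had been treated with 23 nL compound for 24 hr at 37 deg C.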
TGFb inhibitor: qHTS for Inhibitors of TGF-b; HepG2 CAGA-GFP TGF-b/SMAD3 reporter, GFP fluorescence, 18 h; TGF-beta stimulated, 500 pg/mL final; 410,000 compounds, 1.2% hits; Potency, µM (series often up to 46.1 µM), usual class: inhibitors; also: nearly all actives have a fitted effect of over 65% in size
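Inhibition of TGF-beta-driven CAGA-GFP reporter expression in HEPG2 cells is measured by cellular GFP fluorescence after 18 h stimulation with 500 pg/mL recombinant TGF-beta in 1% FBS medium at 37 degrees C.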
HepG2 tox: qHTS for Inhibitors of TGF-b: Cytotox Counterscreen. HepG2 CAGA-GFP viability, ATP luminescence, 18 h. Potency, µM (doses to about 46.1 µM), hits mostly cytotoxic. 410,000 compounds, 0.76% hits
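CellTiter-Glo luminescence gave cytotoxicity after 18 hours at 37 degrees C. The cells were HepG2 CAGA-GFP in 1% FBS DMEM, stimulated with 500 pg/mL TGF-beta after compound addition. %Activity was normalised to no-cell wells (complete cell-killing) and DMSO (no toxicity), and curves were fitted and classified.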
Nrf2 block: Nrf2 qHTS screen for inhibitors | A549 ARE-Fluc reporter, luciferase luminescence, 18-24 h | 360,000 compounds, 2.1% hits | Potency, µM (doses to about 46 µM), usual class: inhibitors; also: nearly all actives have a fitted effect of over 60% in size
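Quantitative HTS in A549 cells stably bearing an antioxidant response element-firefly luciferase construct. Inhibition of Nrf2-driven transcription was scored by luminescence after 18-24 h of compound exposure at 37 °C.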
A549 viability: Nrf2 qHTS screen for inhibitors: counterscreen for cytotoxicity | Potency, µM (highest dose often 46 µM), hits mostly inhibitors | A549 ARE-Fluc cells, CellTiter-Fluor viability, 18-24 h | 390,000 compounds, 0.16% hits
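A549 ARE-Fluc cells in 5% FBS OPTI-MEM, 5000 cells/well, rested 2 h then exposed to compounds in concentration-response for 18-24 h at 37 °C. Viability by CellTiter-Fluor fluorescence (Ex 405/Em 525) after 30 min; luciferase luminescence (BugLite, 15 min, RT) read afterwards.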
Numbers stand for hits; – = inactive; ? = inconclusive; · = no result given; ! = a repeat was not active; [ ] = another dose, or the depositor's remark. A selection: hits, their analogues and other compounds. The true share with any hit is near 3.6%. Calls follow the shape of the dose curve; as a rule, active = well fitted curve in the direction sought with a large enough effect; inconclusive = small, poorly fitted or top-dose-only effect, or another doubt; inactive = no such curve, though single readings can be large; an effect the other way counts as inactive or inconclusive.

SMILES	Nrf2 ARE act	TGFb inhibitor	HepG2 tox	Nrf2 block	A549 viability
Cc1ccc(C(=O)/C=C/Nc2cccc(O)c2)cc1	–	–	–	?	–
NNC(=O)c1ccc(OCC2CC(c3ccc(Cl)cc3)=NO2)cc1 (centres undefined)	–	?	12.6µM	?	?
COc1ccc(CC(=O)OCC(=O)Nc2ccc(Cl)cn2)cc1	–	–	–	–	–
Cc1ccc2nc(CSc3nc(C)nc4c3oc3ccccc34)[nH]c2c1	–	?	–	18µM	?
COc1c(OC(C)=O)ccc(/C=C/c2ccc3cccc(OC)c3n2)c1[N+](=O)[O-]	–	–	–	?	?
CCCCOc1ccc(Br)cc1/C(C)=N/NC1=NCCN1	–	?	11µM	?	12µM
CS(=O)(=O)c1ncc(Cl)c(C(=O)N2CCN(c3cccc(Cl)c3)CC2)n1	–	2.8µM	3.5µM	7.3µM	18µM
Cc1cccnc1NC(=S)NCCc1ccccc1	–	?	–	?	–
O=C(Nc1cc(Cl)ccc1O)c1cc(-c2ccco2)on1	6.31µM	?	–	–	–
CCN(CC)S(=O)(=O)c1ccc(S(=O)(=O)N2CCCC(C(=O)NC3CC3)C2)cc1 (centres undefined)	–	–	–	5.8µM	–
COc1cccc(CN(C)C(=O)c2[nH]c(C)c(C(C)=O)c2C)c1OC	–	–	–	23µM	–
C=C(C)CN(CC)c1nc(N)c2c(N)nc3c(c2c1C#N)CC(=O)N3C12CC3CC(CC(C3)C1)C2	–	–	–	13µM	–
CC1=C(C(=O)OC2CCCCCCC2)C(c2cc3c(cc2Br)OCO3)CC(=O)N1 (centres undefined)	–	?	15.8µM	20.6µM	?
COCC1CCN(Cc2nc(-c3ccc4c(c3)OCO4)no2)C1 (centres undefined)	–	–	–	?	–
O=C(CCC(=O)Nc1ccc(Br)cc1)N/N=C/c1ccccc1F	–	–	1.8µM	–	–
O=C(Nc1cccc(C(=O)OCc2cc(=O)n3c4c(sc3n2)CCCC4)c1)c1ccc(Cl)cc1	–	10µM	–	·	–
Cc1cc(Cl)c(S(=O)(=O)N2CCCCCC2)cc1OCC(=O)NC1CCCCC1	–	–	–	–	–
COc1ccc(-c2csc(Nc3ccc(S(=O)(=O)Nc4cc(C)on4)cc3)n2)cc1	–	–	–	?	–
COc1ccc(C(=O)/C=C2/C(=O)Nc3ccccc32)cc1OC	?	–	–	–	–
CC(C)(C)C1CCc2c(sc(NC(=O)CSc3ncn[nH]3)c2C#N)C1 (centres undefined)	–	?	–	?	?
Cc1ccc(C(C)C)c(OCC(=O)NNC2=CC(=O)CC(C)(C)C2)c1	–	–	–	–	–
Cc1ccccc1Cn1cc(NC(=O)c2cc3nc(-c4ccco4)cc(C(F)(F)F)n3n2)cn1	–	–	–	?	–
O=C(O)c1ccc(COc2ccc3ccccc3c2/C=C2/NC(=O)N(Cc3ccc(F)cc3)C2=O)cc1	–	–	–	21µM	–
COc1cc(-c2cnc3c(NC=O)cc(-c4cccc(NC(C)=O)c4)cn23)cc(OC)c1OC	–	?	–	·	·
O=C(NC1(C(F)(F)F)C(=O)Nc2c1c(=O)[nH]c(=O)n2Cc1ccccc1)c1ccco1 (centres undefined)	–	–	–	–	–
SMILES	Nrf2 ARE act	TGFb inhibitor	HepG2 tox	Nrf2 block	A549 viability
CCCc1ccc(C2C3=C(CC(C)(C)CC3=O)NC3=C2C(=O)c2ccccc23)cc1 (centres undefined)	–	?	–	8.2µM	?
O=[N+]([O-])c1ccc(Cl)c(C[n+]2cccc3ccccc32)c1	–	–	–	11.6µM	–
Cn1nnnc1SCCCNCc1cccc(OCc2ccccc2Cl)c1	–	10µM	–	–	?
CSc1ccc(Cl)c(C(=O)NCCCn2ccnc2)c1	–	–	–	–	–
O=C(CC1SC(N2CCCCC2)=NC1=O)Nc1cccc(C(F)(F)F)c1 (centres undefined)	–	–	–	21µM	–
Cc1ccc(NC(=O)c2ccccc2NS(=O)(=O)c2ccc(Cl)s2)cc1	–	?	–	16µM	?
Cc1cc(C)cc(OCC(=O)Nc2ccc(-c3nc4ccccc4o3)cc2)c1	–	–	–	?	–
COc1ccccc1OCC(=O)Nc1ccccc1C(=O)NCc1ccco1	–	–	–	–	–
O=C1CCSC2(C(=O)N(Cc3ccc(F)cc3)c3ccccc32)N1c1ccccc1 (centres undefined)	–	?	–	–	–
O=c1oc2ccccc2cc1-c1nc(-c2cccs2)no1	12.6µM	–	–	·	–
O=C1c2[nH]nc(-c3ccccc3O)c2C(c2cccc(OCc3ccccc3)c2)N1CCO (centres undefined)	–	–	–	–	–
CN(c1ccccc1)S(=O)(=O)c1ccc(C(=O)Nc2nnc(-c3ccco3)o2)cc1	–	–	–	?	–
CC1CCC(NC(=O)c2ccc3c(c2)OCO3)CC1 (centres undefined)	–	–	–	?	–
CCSc1oc(-c2cccs2)nc1S(=O)(=O)c1ccccc1	–	–	–	?	–
CCOC(=O)N1CCN(c2nc(C(F)(F)F)nc3c(C)cc(C)cc23)CC1	–	–	–	23.1µM	–
CC(C)C[C@H](NC(=O)c1nc[nH]c1C(=O)NCCCCCNC(=O)OC(C)(C)C)C(=O)OC(C)(C)C	–	?	–	?	?
O=C(OCCOc1cccc(Cl)c1)c1cc(S(=O)(=O)N2CCCCC2)ccc1N1CCOCC1	–	–	–	11.6µM	–
Cc1ccsc1/C=C/C1=Cc2c(sc(NC(=O)CSc3n[nH]c(N)n3)c2C#N)C(C)(C)C1	?	10µM	13µM	?	?
CCc1nc(SCC(=O)N2CCCc3ccccc32)c2oc3ccccc3c2n1	–	–	–	16.4µM	?
CCCCn1c(NC(=O)CC)c(C#N)c2nc3ccccc3nc21	–	–	–	–	–
CCCOc1ccc(F)cc1-c1cc(C(=O)NCc2ccc(C(F)(F)F)cc2)[nH]n1	–	?	–	·	·
COc1cc(NCCCCC(C)N)c2nccc(C)c2c1 (centres undefined)	–	?	–	·	·
COc1cc(C(CCN2CCOCC2)c2c(OC)cc(OC)c3c(-c4ccccc4)cc(=O)oc23)cc(OC)c1OC (centres undefined)	–	?	11.2µM	–	–
COc1ccc(-c2noc(CCC(=O)NCCc3cccc(C)c3)n2)cc1	–	–	–	23.1µM	–
CC(C)(C)n1nnnc1C(c1cccs1)N1CCN(c2ccccc2)CC1 (centres undefined)	–	?	–	23.1µM	?
O=C(Nc1ccc(OC(F)F)cc1)c1nc(S(=O)(=O)Cc2ccccc2F)ncc1Cl	·	13µM	11µM	·	·
CC(CN1CCN(CCOCCO)CC1)CN1c2ccccc2Sc2ccc(Cl)cc21 (centres undefined)	–	?	13µM	·	·
